# Test results from PubChem BioAssay (EPA / NIEHS).
# Results filed as inconclusive are left out. Calls of active or inactive are those of the source. How the source made its calls: active means hit-call score of the fitted dose curve at least 0.9, where 1 is the maximum; inconclusive means response in the unintended direction; inactive means score below 0.9.
# System: not listed separately
# Assay: ATG_M_19_TRANS: Attagene TRANS-FACTORIAL HepG2 Assay for M19 Transcription Factor (Internal Marker) (AID 2282974)
# Conditions: HepG2 Attagene TRANS-FACTORIAL M19 internal marker reporter
# Summary of the method: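 Reporter mRNA induction was measured in transfected HepG2 cells 24 h after dosing. Endpoint fitted upward relative to DMSO and serves as a background control within the multiplexed TRANS panel.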
row,SMILES,outcome
1,COP(=O)(O)OC,inactive
2,N#Cc1c(-c2ccc(Cl)cc2)[nH]c(C(F)(F)F)c1Br,inactive
3,CC(C)(C)c1ccccc1OP(=O)(Oc1ccccc1)Oc1ccccc1,inactive
4,Cc1ccc(O)cc1C,inactive
5,CCOP(=O)(O)C(N)=O,inactive
6,OCC1CO1 (centres undefined),inactive
7,Cn1[nH]nnc1=S,inactive
8,O=C(O)CF,inactive
9,CCCCOCC1CO1 (centres undefined),inactive
10,N#Cc1ccc(O)cc1,inactive
11,Oc1ccc(I)cc1,inactive
12,CCOP(=S)(OCC)SCSc1ccc(Cl)cc1,inactive
13,CNC(=O)Oc1ccc(N(C)C)c(C)c1,inactive
14,c1ccc(OP(Oc2ccccc2)Oc2ccccc2)cc1,inactive
15,OCC(F)(F)OC(F)(F)C(F)(F)OC(F)(F)C(F)(F)OC(F)(F)CO,inactive
16,Nc1ccc(Cl)cc1,inactive
17,COC(N)=O,inactive
18,Nc1ccc2ccccc2c1,inactive
19,Nc1ccc([N+](=O)[O-])cc1Cl,inactive

# System: not listed separately
# Assay: ATG_GAL4_TRANS: Attagene TRANS-FACTORIAL HepG2 Assay for GAL4 (Internal Marker) (AID 2282976)
# Conditions: HepG2 Attagene TRANS GAL4 internal marker reporter
# Summary of the method: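 HepG2 cells transiently transfected with multiplexed GAL4-UAS reporter constructs were dosed for 24 h. Reporter mRNA was measured by RT-PCR, 6-FAM primer extension, HpaI digestion and capillary electrophoresis, and gain of signal was fitted relative to DMSO.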
row,SMILES,outcome
1,CCC1(c2ccccc2)C(=O)N=C(O)NC1=O (centres undefined),inactive
2,N#Cc1c(-c2ccc(Cl)cc2)[nH]c(C(F)(F)F)c1Br,inactive
3,Cc1c([N+](=O)[O-])cc2c(c1[N+](=O)[O-])C(C)(C)CC2(C)C,inactive
4,CC(C)(C)c1ccccc1OP(=O)(Oc1ccccc1)Oc1ccccc1,inactive
5,Cc1ccc(O)cc1C,inactive
6,CCOP(=O)(O)C(N)=O,inactive
7,Cn1[nH]nnc1=S,inactive
8,CC(C)(C)N(NC(=O)c1ccc(Cl)cc1)C(=O)c1ccccc1,inactive
9,CC(O)C#N (centres undefined),inactive
10,O=C(O)CF,inactive
11,CCCCOCCOP(=O)(OCCOCCCC)OCCOCCCC,inactive
12,C=C(C)C(=O)OCC1CO1 (centres undefined),inactive
13,CCCCOCC1CO1 (centres undefined),inactive
14,N#Cc1ccc(O)cc1,inactive
15,O=C(O)C(Cl)Cl,inactive
16,CC(C)CBr,inactive
17,Nc1ccc(Cl)cc1,inactive
18,COC(N)=O,inactive
19,Nc1ccc2ccccc2c1,inactive
20,Nc1ccc([N+](=O)[O-])cc1Cl,inactive

# Molecular target: Estrogen-related receptor gamma (Homo sapiens) (UniProt P62508)
# Sequence (P62508 whole entry, looked up): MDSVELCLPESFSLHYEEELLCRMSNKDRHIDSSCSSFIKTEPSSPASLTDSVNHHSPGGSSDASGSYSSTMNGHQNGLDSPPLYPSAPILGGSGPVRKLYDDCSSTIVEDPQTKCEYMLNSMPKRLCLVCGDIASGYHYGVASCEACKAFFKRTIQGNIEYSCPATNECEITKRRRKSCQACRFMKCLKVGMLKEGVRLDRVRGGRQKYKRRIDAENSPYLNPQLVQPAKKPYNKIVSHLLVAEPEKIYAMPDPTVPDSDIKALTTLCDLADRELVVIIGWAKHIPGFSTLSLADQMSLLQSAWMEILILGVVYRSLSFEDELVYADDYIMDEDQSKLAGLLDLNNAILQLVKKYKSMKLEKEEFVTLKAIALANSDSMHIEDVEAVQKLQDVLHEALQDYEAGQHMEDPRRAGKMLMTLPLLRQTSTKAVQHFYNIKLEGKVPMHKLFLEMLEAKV
# Assay: ATG_ERRg_TRANS: Attagene TRANS-FACTORIAL HepG2 Assay for human Estrogen-Related Receptor gamma (ERRg) (AID 2282977);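 further: hits increase reporter signal over DMSO so potencies reflect activators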
# Conditions: HepG2 Attagene TRANS reporter, ERRg transactivation
# Summary of the method: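 Exogenous NR-Gal4 chimera activity measured as reporter transcript induction after 24 h in transiently transfected HepG2 cells. RNA reverse-transcribed, PCR-amplified, 6-FAM-labelled and resolved by capillary electrophoresis; increase over DMSO baseline.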
row,SMILES,outcome
1,N#Cc1c(-c2ccc(Cl)cc2)[nH]c(C(F)(F)F)c1Br,inactive
2,CC(C)(C)c1ccccc1OP(=O)(Oc1ccccc1)Oc1ccccc1,inactive
3,CCOP(=S)(NC(C)C)Oc1ccccc1C(=O)OC(C)C (centres undefined),inactive
4,CCCCOCC1CO1 (centres undefined),inactive
5,CNC(=O)Oc1ccc(N(C)C)c(C)c1,inactive
6,CC(C)CBr,inactive
7,Nc1ccc2ccccc2c1,inactive

# Molecular target: Glucocorticoid receptor (Homo sapiens) (UniProt P04150)
# Sequence (P04150 whole entry, looked up): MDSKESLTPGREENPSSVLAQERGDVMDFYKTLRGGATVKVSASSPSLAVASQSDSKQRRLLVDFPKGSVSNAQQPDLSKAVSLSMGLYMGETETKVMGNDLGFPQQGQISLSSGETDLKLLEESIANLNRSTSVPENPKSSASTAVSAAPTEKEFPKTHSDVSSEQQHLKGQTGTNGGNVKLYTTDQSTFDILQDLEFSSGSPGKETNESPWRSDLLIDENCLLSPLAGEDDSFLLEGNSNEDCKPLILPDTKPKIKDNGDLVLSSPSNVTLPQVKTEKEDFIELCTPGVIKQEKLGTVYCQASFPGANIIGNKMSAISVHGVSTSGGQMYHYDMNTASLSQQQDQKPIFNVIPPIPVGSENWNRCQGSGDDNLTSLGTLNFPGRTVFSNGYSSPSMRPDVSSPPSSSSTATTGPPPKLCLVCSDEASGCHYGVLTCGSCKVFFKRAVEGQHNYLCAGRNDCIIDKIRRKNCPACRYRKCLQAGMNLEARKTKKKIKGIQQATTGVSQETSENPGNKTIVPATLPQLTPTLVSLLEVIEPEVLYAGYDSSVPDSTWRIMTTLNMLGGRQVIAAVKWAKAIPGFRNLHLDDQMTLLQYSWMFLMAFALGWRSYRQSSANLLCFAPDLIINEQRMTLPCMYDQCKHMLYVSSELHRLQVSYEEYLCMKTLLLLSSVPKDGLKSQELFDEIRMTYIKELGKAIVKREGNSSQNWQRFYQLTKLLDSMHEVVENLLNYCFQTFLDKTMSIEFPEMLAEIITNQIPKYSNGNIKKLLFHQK
# Assay: ATG_GR_TRANS: Attagene TRANS-FACTORIAL HepG2 Assay for human Glucocorticoid Receptor (GR) (AID 2282978);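 further: activators score as hits since higher reporter transcript over DMSO is fitted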
# Conditions: HepG2 Attagene TRANS GR reporter, mRNA transcription
# Summary of the method: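 Reporter transcript levels, detected by fluorescence after RT-PCR and capillary electrophoresis, served as the endpoint. HepG2 cells bearing transfected GAL4-UAS reporters responsive to NR-GAL4 chimeras were incubated with compound 24 h; DMSO defined baseline.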
SMILES,outcome,AC50
COP(=O)(O)OC,inactive,–
CO/N=C(/C(=O)OC)c1ccccc1COc1ccccc1C,inactive,–
N#Cc1c(-c2ccc(Cl)cc2)[nH]c(C(F)(F)F)c1Br,inactive,–
Cc1c([N+](=O)[O-])cc2c(c1[N+](=O)[O-])C(C)(C)CC2(C)C,inactive,–
CC(C)(C)c1ccccc1OP(=O)(Oc1ccccc1)Oc1ccccc1,inactive,–
CCCCC(CC)COC(=O)c1c(Br)c(Br)c(Br)c(Br)c1C(=O)OCC(CC)CCCC (centres undefined),–,14.1 µM (active)
CCOP(=S)(NC(C)C)Oc1ccccc1C(=O)OC(C)C (centres undefined),inactive,–
O=[N+]([O-])c1cc(Cl)ccc1Cl,inactive,–
CC(C)(C)N(NC(=O)c1ccc(Cl)cc1)C(=O)c1ccccc1,inactive,–
O=C(O)C1C(C(=O)O)C2(Cl)C(Cl)=C(Cl)C1(Cl)C2(Cl)Cl (centres undefined),inactive,–
CC(O)C#N (centres undefined),inactive,–
CCCCOCCOP(=O)(OCCOCCCC)OCCOCCCC,inactive,–
C=C(C)C(=O)OCC1CO1 (centres undefined),inactive,–
N#Cc1ccc(O)cc1,inactive,–
Oc1ccc(I)cc1,inactive,–
O=C(O)C(Cl)Cl,inactive,–
c1ccc(OP(Oc2ccccc2)Oc2ccccc2)cc1,inactive,–
OCC(F)(F)OC(F)(F)C(F)(F)OC(F)(F)C(F)(F)OC(F)(F)CO,inactive,–
COC(N)=O,inactive,–
Nc1ccc([N+](=O)[O-])cc1Cl,inactive,–
ClC1=C(Cl)C2(Cl)C3C(Cl)C(Cl)CC3C1(Cl)C2(Cl)Cl (centres undefined),–,100 µM (active)
CC1=C(C(=O)Nc2ccccc2)S(=O)(=O)CCO1,inactive,–

# Molecular target: Bile acid receptor (Homo sapiens) (UniProt Q96RI1)
# Sequence (Q96RI1 whole entry, looked up): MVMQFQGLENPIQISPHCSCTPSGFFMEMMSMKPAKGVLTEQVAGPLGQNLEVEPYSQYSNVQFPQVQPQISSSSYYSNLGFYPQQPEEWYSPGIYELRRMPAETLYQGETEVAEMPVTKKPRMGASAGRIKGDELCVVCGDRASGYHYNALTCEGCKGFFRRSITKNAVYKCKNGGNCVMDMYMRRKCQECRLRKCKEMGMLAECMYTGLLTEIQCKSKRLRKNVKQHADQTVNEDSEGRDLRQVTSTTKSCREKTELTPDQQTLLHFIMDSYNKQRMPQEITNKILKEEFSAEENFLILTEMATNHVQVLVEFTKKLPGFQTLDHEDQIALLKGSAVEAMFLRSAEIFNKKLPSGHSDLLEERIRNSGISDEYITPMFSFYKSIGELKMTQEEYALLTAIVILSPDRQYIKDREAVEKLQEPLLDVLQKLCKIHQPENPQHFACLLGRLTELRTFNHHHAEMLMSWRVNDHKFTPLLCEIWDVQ
# Assay: ATG_FXR_TRANS: Attagene TRANS-FACTORIAL HepG2 Assay for Farnesoid X Receptor (FXR) (AID 2282979);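 further: hits raise reporter mRNA above DMSO so AC50 marks FXR activation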
# Conditions: HepG2 Attagene TRANS FXR-GAL4 reporter transcription
# Summary of the method: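 HepG2 cells transiently transfected with reporter constructs in which a chimeric FXR-GAL4 protein drives a GAL4-UAS reporter; 24 h compound exposure. Reporter mRNA measured by RT-PCR, FAM labelling, HpaI digestion and capillary electrophoresis; gain-of-signal versus DMSO.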
SMILES,outcome,AC50
COP(=O)(O)OC,inactive,–
CO/N=C(/C(=O)OC)c1ccccc1COc1ccccc1C,inactive,–
N#Cc1c(-c2ccc(Cl)cc2)[nH]c(C(F)(F)F)c1Br,inactive,–
Cc1c([N+](=O)[O-])cc2c(c1[N+](=O)[O-])C(C)(C)CC2(C)C,inactive,–
CC(C)(C)c1ccccc1OP(=O)(Oc1ccccc1)Oc1ccccc1,inactive,–
CCCCC(CC)COC(=O)c1c(Br)c(Br)c(Br)c(Br)c1C(=O)OCC(CC)CCCC (centres undefined),inactive,–
CCOP(=S)(NC(C)C)Oc1ccccc1C(=O)OC(C)C (centres undefined),inactive,–
O=[N+]([O-])c1cc(Cl)ccc1Cl,inactive,–
CCOP(=O)(O)C(N)=O,inactive,–
Cn1[nH]nnc1=S,inactive,–
CC(C)(C)N(NC(=O)c1ccc(Cl)cc1)C(=O)c1ccccc1,inactive,–
CC(O)C#N (centres undefined),inactive,–
N#Cc1ccc(O)cc1,inactive,–
Oc1ccc(I)cc1,inactive,–
CCOP(=S)(OCC)SCSc1ccc(Cl)cc1,inactive,–
CC(C)(C)c1ccc(O)cc1,inactive,–
CC(C)CBr,inactive,–
OCC(F)(F)OC(F)(F)C(F)(F)OC(F)(F)C(F)(F)OC(F)(F)CO,inactive,–
Nc1ccc([N+](=O)[O-])cc1Cl,inactive,–
ClC1=C(Cl)C2(Cl)C3C(Cl)C(Cl)CC3C1(Cl)C2(Cl)Cl (centres undefined),–,54.7 µM (active)
CC1=C(C(=O)Nc2ccccc2)S(=O)(=O)CCO1,inactive,–
